Activity calls are given as the source filed them. Rule for the calls: active = hit-call score of the fitted dose curve at least 0.9, where 1 is the maximum; inactive = score below 0.9.
Experiments:
Details in all cases: mRNA level, 48 h; actives raise or lower the signal
[1] = read-out: Lipase C (LIPC), LIPC (gene 3990); assay: LTEA_HepaRG_LIPC: Life Technologies and Expression Analysis (LTEA) Assay for Lipase C (LIPC) using HepaRG (AID 2283514)
Method in brief: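 Read-out is LIPC transcript level by TaqMan qRT-PCR, normalized to three housekeeping genes, after 48 h chemical treatment of human HepaRG liver cells. Curves span eight concentrations topping at 100 uM; activity in either direction scored relative to 0.5% DMSO.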

[2] = read-out: Lipoprotein lipase (LPL), LPL (gene 4023); assay: LTEA_HepaRG_LPL: Life Technologies and Expression Analysis (LTEA) Assay for Lipoprotein lipase (LPL) using HepaRG (AID 2283515)
Method in brief: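 Read-out is LPL transcript level by qRT-PCR, normalized to three housekeeping genes and fitted bidirectionally against the DMSO control. Human HepaRG cells received chemicals for 48 h at up to 100 uM.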

[3] = read-out: MicroRNA 122 (MIR122), gene 406906; assay: LTEA_HepaRG_MIR122: Life Technologies and Expression Analysis (LTEA) Assay for MicroRNA 122 (MIR122) using HepaRG (AID 2283516); note: the transcript read is the microRNA miR-122
Method in brief: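 HepaRG, 48 h exposure, 8-pt half-log from 100 uM, 0.5% DMSO; TaqMan qRT-PCR; bidirectional fit vs DMSO.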

[4] = read-out: matrix metalloproteinase-10 (MMP10), MMP10 (gene 4319); assay: LTEA_HepaRG_MMP10: Life Technologies and Expression Analysis (LTEA) Assay for matrix metalloproteinase-10 (MMP10) using HepaRG (AID 2283517)
Method in brief: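 Gain or loss of MMP10 mRNA is fitted relative to the 0.5% DMSO vehicle. The human hepatic line HepaRG receives a 48-hour serum-free exposure, in duplicate, with a maximum concentration of 100 uM.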

MYC, MYC (gene 4609) = assay: LTEA_HepaRG_MYC: Life Technologies and Expression Analysis (LTEA) Assay for MYC using HepaRG (AID 2283518)
Method in brief: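 Cells are thawed, plated and cultured 48 h, then treated for 48 h with test chemicals (eight half-log concentrations from 100 uM, 0.5% DMSO vehicle). RNA is isolated and MYC expression quantified by qRT-PCR against three housekeeping genes.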

[5] = read-out: matrix metalloproteinase-3 (MMP3), MMP3 (gene 4314); assay: LTEA_HepaRG_MMP3: Life Technologies and Expression Analysis (LTEA) Assay for matrix metalloproteinase-3 (MMP3) using HepaRG (AID 2283519)
Method in brief: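 HepaRG, human; 48 h dosing, 8 conc. (max 100 uM, half-log), duplicate, 0.5% DMSO. Readout: MMP3 transcript by Fluidigm TaqMan qRT-PCR, ACTB/GAPDH/POLR2A-normalised. Gain or loss fitted vs DMSO.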

[6] = read-out: Paternally Expressed 10 (PEG10), PEG10 (gene 23089); assay: LTEA_HepaRG_PEG10: Life Technologies and Expression Analysis (LTEA) Assay for Paternally Expressed 10 (PEG10) using HepaRG (AID 2283520);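 for AC50: PEG10 transcript by qRT-PCR normalised to ACTB GAPDH and POLR2A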
Method in brief: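 Chemicals tested on HepaRG cells for 48 h, highest concentration 100 uM. PEG10 expression assessed by qRT-PCR relative to DMSO control.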

[7] = read-out: Protein phosphatase 2A (PPP2R4), PTPA (gene 5524); assay: LTEA_HepaRG_PPP2R4: Life Technologies and Expression Analysis (LTEA) Assay for Protein phosphatase 2A (PPP2R4) using HepaRG (AID 2283522)
Method in brief: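 Gene-expression endpoint in HepaRG hepatic cells: 48 h treatment across eight half-log concentrations up to 100 uM in 0.5% DMSO. PPP2R4 mRNA by qRT-PCR, normalized to three endogenous control genes.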

[8] = read-out: Phosphatase and tensin (PTEN), PTEN (gene 5728); assay: LTEA_HepaRG_PTEN: Life Technologies and Expression Analysis (LTEA) Assay for Phosphatase and tensin (PTEN) using HepaRG (AID 2283523)
Method in brief: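 Read-out is PTEN transcript level by multiplexed TaqMan qRT-PCR after 48 h chemical treatment of human HepaRG cultures in serum-free induction medium. Concentrations spanned 100 uM downward in half-log steps, 0.5% DMSO throughout; activity fitted in both directions against vehicle.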

[9] = read-out: solute carrier (SLC22A1), SLC22A1 (gene 6580); assay: LTEA_HepaRG_SLC22A1: Life Technologies and Expression Analysis (LTEA) Assay for solute carrier (SLC22A1) using HepaRG (AID 2283524);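 for AC50: differentiated human HepaRG liver cells in serum-free induction medium; TaqMan qRT-PCR normalized to ACTB GAPDH and POLR2A housekeeping genes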
Method in brief: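 HepaRG (human liver line), 48 h dosing in serum-free induction medium; 8 conc., half-log down from 100 uM, 0.5% DMSO vehicle, duplicates. Endpoint: SLC22A1 mRNA, qRT-PCR, housekeeping-normalized; gain/loss fit vs DMSO.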

[10] = read-out: Pyruvate Dehydrogenase Kinase 4 (PDK4), PDK4 (gene 5166); assay: LTEA_HepaRG_PDK4: Life Technologies and Expression Analysis (LTEA) Assay for Pyruvate Dehydrogenase Kinase 4 (PDK4) using HepaRG (AID 2283525)
Method in brief: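 In this multiplexed human HepaRG expression assay, cells are treated 48 h with test chemicals across an eight-point range starting at 100 uM. PDK4 mRNA changes, normalized to ACTB/GAPDH/POLR2A, are fitted in both directions relative to vehicle.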

[11] = read-out: NAD(P)H dehydrogenase [quinone] 1 (NQO1), NQO1 (gene 1728); assay: LTEA_HepaRG_NQO1: Life Technologies and Expression Analysis (LTEA) Assay for NAD(P)H dehydrogenase [quinone] 1 (NQO1) using HepaRG (AID 2283526)
Method in brief: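 Human HepaRG hepatic cells received chemicals for 48 h in serum-free induction medium with 0.5% DMSO, up to 100 uM. Expression was assessed by TaqMan qRT-PCR against housekeeping controls and fitted bidirectionally against DMSO.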

[12] = read-out: Nuclear factor erythroid 2-related factor 2 (Homo sapiens) (UniProt Q16236); assay: LTEA_HepaRG_NFE2L2: Life Technologies and Expression Analysis (LTEA) Assay for Nuclear factor erythroid 2-related factor 2 (NFE2L2) Transcription Factor using HepaRG (AID 2283527)
Method in brief: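 Transcript level of NFE2L2 is the read-out, measured by microfluidic TaqMan qRT-PCR and normalized to three housekeeping genes. Human HepaRG cultures received test chemical for 48 h at up to 100 uM in half-log steps. Gain or loss of signal is fitted relative to 0.5% DMSO.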

[13] = read-out: succinate dehydrogenase complex iron sulfur subunit B (SDHB), SDHB (gene 6390); assay: LTEA_HepaRG_SDHB: Life Technologies and Expression Analysis (LTEA) Assay for succinate dehydrogenase complex iron sulfur subunit B (SDHB) using HepaRG (AID 2283528)
Method in brief: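 A human HepaRG culture in serum-free induction medium received test chemicals for 48 h over an eight-point range capped at 100 uM. SDHB expression change was quantified by qRT-PCR.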

[14] = read-out: Signal transducer and activator of transcription 3 (Homo sapiens) (UniProt P40763); assay: LTEA_HepaRG_STAT3: Life Technologies and Expression Analysis (LTEA) Assay for Signal transducer and activator of transcription (STAT3) using HepaRG (AID 2283529)
Method in brief: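 Read-out is STAT3 mRNA level by qRT-PCR, normalized to three housekeeping genes, in human HepaRG liver cells treated for 48 h. Concentrations ran from 100 uM downward in half-log steps; curves were fitted for gain or loss relative to 0.5% DMSO.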

[15] = read-out: sulfotransferase 2A1 (SULT2A1), SULT2A1 (gene 6822); assay: LTEA_HepaRG_SULT2A1: Life Technologies and Expression Analysis (LTEA) Assay for sulfotransferase 2A1 (SULT2A1) using HepaRG (AID 2283531)
Method in brief: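 Cells were plated and cultured 48 h, switched to serum-free induction medium, then dosed in duplicate for 48 h (8 concentrations, max 100 uM). RNA was isolated and SULT2A1 expression measured by qRT-PCR; gain or loss of signal fitted relative to DMSO.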

[16] = read-out: Transforming Growth Factor (TGFA), TGFA (gene 7039); assay: LTEA_HepaRG_TGFA: Life Technologies and Expression Analysis (LTEA) Assay for Transforming Growth Factor (TGFA) using HepaRG (AID 2283532)
Method in brief: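 HepaRG (human liver line), 48 h exposure, 8 conc. half-log down from 100 uM, 0.5% DMSO vehicle, duplicates; serum-free induction medium. TGFA mRNA by TaqMan qRT-PCR, ACTB/GAPDH/POLR2A normalization; gain/loss fit vs DMSO.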

[17] = read-out: Transforming Growth Factor (TGFB1), TGFB1 (gene 7040); assay: LTEA_HepaRG_TGFB1: Life Technologies and Expression Analysis (LTEA) Assay for Transforming Growth Factor (TGFB1) Transporter using HepaRG (AID 2283533)
Method in brief: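 Expression change of TGFB1 in human HepaRG cells is measured after a 48 h chemical exposure, up to 100 uM in 0.5% DMSO vehicle. Curves are fitted in both directions relative to the DMSO baseline.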

[18] = read-out: solute carrier (SLCO1B1), SLCO1B1 (gene 10599); assay: LTEA_HepaRG_SLCO1B1: Life Technologies and Expression Analysis (LTEA) Assay for solute carrier (SLCO1B1) using HepaRG (AID 2283530)
Method in brief: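 Gain or loss of SLCO1B1 mRNA is fitted against the 0.5% DMSO vehicle in human HepaRG liver cells treated 48 h at up to 100 uM in half-log steps. Expression comes from qRT-PCR normalized to endogenous controls.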

Measured: AC50

Sequence of Signal transducer and activator of transcription 3 (Homo sapiens) (P40763 whole entry, looked up): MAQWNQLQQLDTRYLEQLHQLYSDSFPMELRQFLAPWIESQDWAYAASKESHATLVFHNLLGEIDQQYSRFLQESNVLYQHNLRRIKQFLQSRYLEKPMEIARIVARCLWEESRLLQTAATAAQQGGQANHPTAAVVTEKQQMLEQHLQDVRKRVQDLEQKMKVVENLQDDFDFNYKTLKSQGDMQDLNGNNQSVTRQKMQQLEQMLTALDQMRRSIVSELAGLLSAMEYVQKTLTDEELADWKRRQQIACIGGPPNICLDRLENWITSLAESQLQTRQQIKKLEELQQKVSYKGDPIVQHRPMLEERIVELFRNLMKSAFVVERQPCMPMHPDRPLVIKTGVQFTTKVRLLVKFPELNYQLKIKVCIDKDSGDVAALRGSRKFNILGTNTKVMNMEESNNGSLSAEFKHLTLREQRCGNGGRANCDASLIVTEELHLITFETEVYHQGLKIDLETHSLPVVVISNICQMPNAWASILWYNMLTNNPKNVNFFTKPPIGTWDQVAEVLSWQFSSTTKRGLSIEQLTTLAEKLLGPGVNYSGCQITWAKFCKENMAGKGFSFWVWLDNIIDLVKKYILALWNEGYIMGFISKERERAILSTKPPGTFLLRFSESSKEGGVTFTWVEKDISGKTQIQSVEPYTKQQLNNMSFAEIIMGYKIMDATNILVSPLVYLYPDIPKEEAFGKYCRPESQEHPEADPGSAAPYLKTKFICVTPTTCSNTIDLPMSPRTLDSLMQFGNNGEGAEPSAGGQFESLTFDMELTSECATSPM
Sequence of Nuclear factor erythroid 2-related factor 2 (Homo sapiens) (Q16236 whole entry, looked up): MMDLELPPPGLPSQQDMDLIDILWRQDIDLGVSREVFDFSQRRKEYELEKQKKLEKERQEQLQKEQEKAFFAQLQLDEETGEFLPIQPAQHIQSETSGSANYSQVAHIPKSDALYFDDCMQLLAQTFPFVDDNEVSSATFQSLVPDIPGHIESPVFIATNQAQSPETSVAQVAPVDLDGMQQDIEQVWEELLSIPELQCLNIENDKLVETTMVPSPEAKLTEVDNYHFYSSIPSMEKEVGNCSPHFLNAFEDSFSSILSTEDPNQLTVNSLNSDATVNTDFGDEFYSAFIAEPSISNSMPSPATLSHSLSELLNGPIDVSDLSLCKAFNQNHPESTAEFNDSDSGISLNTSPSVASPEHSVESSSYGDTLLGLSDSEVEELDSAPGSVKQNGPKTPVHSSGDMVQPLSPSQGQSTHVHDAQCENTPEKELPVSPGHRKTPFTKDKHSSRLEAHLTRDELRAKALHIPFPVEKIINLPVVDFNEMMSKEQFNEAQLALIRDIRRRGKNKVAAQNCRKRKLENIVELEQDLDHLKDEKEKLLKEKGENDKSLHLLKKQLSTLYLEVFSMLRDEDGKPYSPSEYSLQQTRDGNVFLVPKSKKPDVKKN

O=C(Nc1ccccc1)c1ccccc1I
active: [1] 50 µM | [3] 50 µM | MYC, MYC (gene 4609) 41.6 µM | [6] 31.2 µM | [9] 31.1 µM | [10] 9.92 µM | [12] 77.6 µM | [17] 50 µM
not listed: [18]
inactive: all other assays above

ClCCOCCCl
not listed: [18]
inactive: all other assays above

O=Cc1ccco1
not listed: [7]
inactive: all other assays above

Cc1cc(N=Nc2ccccc2C)ccc1N
active: [1] 3.22 µM | [2] 4.4 µM | [3] 3.67 µM | MYC, MYC (gene 4609) 5.49 µM | [5] 12.2 µM | [6] 4.04 µM | [8] 4.12 µM | [9] 4.83 µM | [10] 2.39 µM | [12] 9.92 µM | [18] 3.57 µM | [15] 12.8 µM | [16] 12.6 µM | [17] 2.72 µM
inactive: [4] | [11] | [13] | [14]

CCCCCCCCn1sccc1=O
active: [1] 80.9 µM | [3] 82.3 µM | [4] 76.6 µM | [6] 52 µM | [9] 78.4 µM | [10] 34.4 µM
not listed: [18]
inactive: all other assays above

OCCCBr
not listed: [18]
inactive: all other assays above

Cc1ccc([N+](=O)[O-])cc1
active: [6] 11.3 µM
not listed: [18]
inactive: all other assays above

— PubChem BioAssay (EPA / NIEHS)
